From PubChem BioAssay (NCI) come the findings set out here.

Molecules are shown by their SMILES. This is part of a sample that, as a whole, favours compounds with a hit. Of some 79,000 tested, about 15% had one in any assay. A number with no mark means an inactive call. The source made the active and inactive calls. Cut-off read from the data, not from the text of the source: active = growth inhibition above about 70%; inactive = the rest.

Assay [1] in a line: NCI Yeast Anticancer Drug Screen. Data for the rad50 strain (AID 155).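 Note: 0% = growth of vehicle-only cultures of the same strain.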 Conditions: S. cerevisiae rad50 strain growth inhibition; at 50.0 µM; stronger effect = higher value. A digest of the protocol: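 DNA repair mutant yeast, compound exposure, growth read-out; inhibition is taken relative to vehicle.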
Assay [2] in a line: NCI Yeast Anticancer Drug Screen. Data for the mec2-1 strain (AID 157). The conditions noted are these: S. cerevisiae mec2-1 strain, at 50.0 µM, stronger effect = higher value. A digest of the protocol: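 Yeast mec2-1 mutant treated with compound. Readout: growth inhibition vs vehicle controls.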
Assay [3] is described as follows: NCI Yeast Anticancer Drug Screen. Data for the sgs1 mgt1 strain (AID 161).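 Note: 0% = growth of cultures given vehicle only.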 Conditions: S. cerevisiae sgs1 mgt1 strain, at 50.0 µM, stronger effect = higher value. A digest of the protocol:
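Genetically altered yeast, compound exposure, growth inhibition relative to vehicle.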

Assay [4] is described as follows: NCI Yeast Anticancer Drug Screen. Data for the cln2 rad14 strain (AID 165).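 Note: 0% = growth equal to vehicle treated cultures.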 Conditions: S. cerevisiae cln2 rad14 strain, at 50.0 µM, stronger effect = higher value. In outline:
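cln2 rad14 yeast strain; compound exposure; growth inhibition read vs vehicle controls.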

A short description of assay [5]: NCI Yeast Anticancer Drug Screen. Data for the bub3 strain (AID 167). Conditions: S. cerevisiae bub3 mutant strain, at 50.0 µM, stronger effect = higher value. In outline: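 In this screen, a yeast mutant lacking normal mitotic checkpoint function is challenged with compound. Relative growth versus vehicle gives the inhibition value.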
Assay [6] is described as follows: NCI Yeast Anticancer Drug Screen. Data for the mlh1 rad18 strain (AID 175). Conditions: S. cerevisiae mlh1 rad18 strain growth inhibition; at 50.0 µM; stronger effect = higher value. In outline:
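Yeast w/ defined DNA-repair lesions; compound exposure; growth vs vehicle controls → % inhibition.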

Consider `CC[N+](C)(CC)CCl`, for which the growth inhibition was -49.2% in assay [1]; -17.9% in assay [2]; -20.8% in assay [3]; -45.4% in assay [4]; 7.6% in assay [5]; -1.65% in assay [6].
On to `ClC(=Nc1cccc(Cl)c1)C(Cl)=Nc1cccc(Cl)c1`, for which the growth inhibition in assay [1] is -6.5%; in assay [2], -1.7%; in assay [3] it was -2.05%; in assay [4] it was 12.6%; in assay [5], 6.45%; in assay [6], 1.15%.
`CCc1c(C)c(C#N)c(=S)n(C2OC(COC(C)=O)C(OC(C)=O)C(OC(C)=O)C2OC(C)=O)c1-c1ccccc1` (stereo unspecified): the growth inhibition is 2.55% in assay [1]; 13.1% in assay [2]; 37.6% in assay [3]; 8.25% in assay [4]; 11.1% in assay [5]; 13.6% in assay [6].
Turning to `CN(C)Cc1ccc2ccccc2c1CC(O)(c1ccccc1)c1ccccc1`, the growth inhibition in assay [1] was 26.3%; in assay [2] it was -2.05%; in assay [3], 9.55%; in assay [4], 2.25%; in assay [5] it was 0.85%; in assay [6] it was 7.35%.
Take `O=c1oc2ncccc2n1Cc1ccc([N+](=O)[O-])cc1`: the growth inhibition was -14.7% in assay [1]; -22% in assay [2]; 1.25% in assay [3]; 20.8% in assay [4]; -1.15% in assay [5]; 19.6% in assay [6].
On to `COc1ccc2ccc3c4c(c(=O)[nH]c3c2n1)CCC4`, for which the growth inhibition in assay [1] is 44%; in assay [2], 28.8%; in assay [3] it was 33.7%; in assay [4], 2.55%; in assay [5], 9.95%; in assay [6] it was 30.9%.
Consider `NNc1cccc(Cl)n1`, for which the growth inhibition is 6.65% in assay [1]; -4.7% in assay [2]; -5.5% in assay [3]; 17.6% in assay [4]; -9.8% in assay [5]; 8.05% in assay [6].
As to `N#Cc1n[nH]n(C2CCCCC2)c1=O`, the growth inhibition in assay [1] is -29.4%; in assay [2], -12.8%; in assay [3] it was -13.3%; in assay [4], -0.3%; in assay [5], -20.1%; in assay [6] it was -14.2%.
Turning to `CC(C)Oc1cc2c(cc1O)CC[C@@H]1[C@@H]2CC[C@]2(C)[C@@H](O)CC[C@@H]12`, the growth inhibition in assay [1] was 45.9%; in assay [2] it was 8.2%; in assay [3], 63.7%; in assay [4], 33%; in assay [5] it was 56.9%; in assay [6], 44.1%.
For the compound `CC(C)NNC(N)=O`, the growth inhibition in assay [1] was -0.2%; in assay [2] it was 1.7%; in assay [3], -0.8%; in assay [4] it was -8.1%; in assay [5] it was 12.4%; in assay [6], -5.65%.
As to `O=c1ccc2ccc(O)c(O)c2o1`, the growth inhibition in assay [1] is -10.9%; in assay [2] it was -5.3%; in assay [3], 12.9%; in assay [4] it was 18.1%; in assay [5], 30.7%; in assay [6] it was 1.5%.
Take `CN(C)CCNC(=O)c1cccc2c(Nc3ccc(S(=O)(=O)N=C(N)N)cc3)c3ccccc3nc12`: the growth inhibition in assay [1] was -24.4%; in assay [2], -0.3%; in assay [3], -37%; in assay [4] it was 8.35%; in assay [5], -34.9%; in assay [6] it was 53.9%.
Consider `CC1=C(C#N)C(C#N)(C#N)C(NN(C)C)C1` (stereo unspecified), for which the growth inhibition in assay [1] is 8.3%; in assay [2], 20.9%; in assay [3] it was 1.5%; in assay [4] it was -8.6%; in assay [5], -15.9%; in assay [6], -40%.
Consider `N#C/C(N)=C(\C#N)N=CN`, for which the growth inhibition is -5.5% in assay [1]; 5.5% in assay [2]; -7.1% in assay [3]; 34% in assay [4]; -22.3% in assay [5]; -27.9% in assay [6].
For the compound `COc1ccc(N(Cc2ccccc2)c2nn[nH]n2)cc1`, the growth inhibition in assay [1] is 13.9%; in assay [2], -18.4%; in assay [3] it was -3.3%; in assay [4], 11.6%; in assay [5] it was -5.6%; in assay [6], -19.8%.
Turning to `CC(=O)Oc1ccc2c(c1)CC[C@@H]1C2[C@@H](O[N+](=O)[O-])C[C@@]2(C)C1CC[C@@H]2O` (stereo partly specified), the growth inhibition in assay [1] is 25.5%; in assay [2] it was 43.3%; in assay [3] it was 77.2% (active); in assay [4], 62%; in assay [5], 31.9%; in assay [6], 57.8%.
Consider `COc1ccc(C2CC(=O)Oc3cc4c(cc32)OCO4)cc1` (stereo unspecified), for which the growth inhibition was -10.2% in assay [1]; -8.05% in assay [2]; -11.2% in assay [3]; -11.6% in assay [4]; -2.2% in assay [5]; -15.9% in assay [6].
On to `Oc1c(N=Nc2ccccc2)c2ccccc2c2ccc3ccccc3c12`, for which the growth inhibition is -23.3% in assay [1]; -13.7% in assay [2]; -7.6% in assay [3]; -15.9% in assay [4]; -8.2% in assay [5]; 6.85% in assay [6].
As for `COC(=O)c1cccnc1C#N`, the growth inhibition in assay [1] was 2.2%; in assay [2], -0.95%; in assay [3] it was 2.9%; in assay [4], -5.95%; in assay [5], 0.55%; in assay [6] it was 0.4%.
Consider `O=C(c1ccccc1)N(N=C(c1ccc([N+](=O)[O-])cc1)c1ccc([N+](=O)[O-])cc1)c1ccccc1`, for which the growth inhibition was 24.7% in assay [1]; 15.1% in assay [2]; -6.6% in assay [3]; -5.9% in assay [4]; 5% in assay [5]; 10.6% in assay [6].
As to `O=c1ccn(Cc2ccccc2)c(=O)[nH]1`, the growth inhibition in assay [1] was 25.6%; in assay [2], -10.3%; in assay [3], 4.35%; in assay [4], -29.4%; in assay [5], -3.95%; in assay [6], 21.9%.
